Results taken from PubChem BioAssay (NCATS).
A number with no mark means an inactive call. Results filed as inconclusive are left out. Entries that show only a call come without a potency. Active and inactive are the calls of the source. Unless noted, calls follow the shape of the dose curve; as a rule, active = well fitted curve in the direction sought with a large enough effect; inconclusive = small, poorly fitted or top-dose-only effect, or another doubt; inactive = no such curve, though single readings can be large; an effect the other way counts as inactive or inconclusive.

Experiments:
[1] = Cell Viability - Hek293 (AID 427;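 active = compounds whose dose-response curve shows a full or clear partial loss of cell viability, called from curve shape rather than a numeric limit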;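 also: potency is read from the fitted curve at half-maximal effect; cells exposed to compound for 40 hours at 37 °C before reading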); conditions: qHTS
Summary of the method: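 AC50 values derive from Hill-modelled concentration-response of ATP-based luminescence, normalized between DMSO-only and 100 uM tamoxifen controls. Cells were exposed in complete culture medium for 40 hr at 37 °C before detection.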

[2] = Cell Viability - NIH 3T3 (AID 541); conditions: NIH 3T3 cell viability, qHTS; activity change, negative = cytotoxicity: at 92.2 µM (top of the series); also: nearly all actives have a fitted effect of over 25% in size; also: potency is read from the fitted curve at half-maximal effect
Summary of the method: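 Intracellular ATP (CellTiter-Glo luminescence, 20 min at room temperature) measured after 40 hr compound exposure at 37 °C of 1000 NIH 3T3 mouse fibroblasts/well in complete medium; AC50 derived by Hill-equation modelling of qHTS concentration-response curves.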

[3] = Cellular Toxicity (caspase-3) Jurkat (AID 655); conditions: Jurkat caspase-3 activation, luminescence; caspase-3 activation: at 92.2 µM (top of the series), DMSO = 0%, tamoxifen = 100%;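 also: cells exposed to compound for 16 h at 37 °C before reading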; also: potency is read from the fitted curve at half-maximal effect
Summary of the method: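 Caspase 3/7 activation is scored as increased luminescence in Jurkat cells cultured with compound for 16 hours in complete medium. AC50 values come from Hill fits of qHTS concentration-response data normalized to DMSO and 100 uM tamoxifen controls.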

[4] = Cellular Toxicity (caspase-3) SHSY5Y (AID 657);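 also: cells exposed to compound for 16 hours at 37 °C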
Summary of the method: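 Cells plated and incubated 5 h at 37 °C, dosed over a concentration range, incubated 16 h, then given Caspase-Glo 3/7 reagent for 1 h at room temperature before luminescence reading. Staurosporine (10 uM) defined full stimulation.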

[5] = Cellular Toxicity (caspase-3) BJ (AID 658); conditions: Potency: caspase-3 activation; also: potency is read from the fitted curve at half-maximal effect
Summary of the method: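 Plated BJ cells (1000/well) rested 5 hr, received compound for 16 hr at 37 °C, then Caspase-Glo 3/7 reagent for 1 hr at room temperature before luminescence reading.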

[6] = Cellular Toxicity (caspase-3) MRC-5 (AID 659)
Summary of the method: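 Apoptosis readout in MRC-5 cells: luciferase light generated after caspase 3/7 cleaves a peptide-aminoluciferin substrate, measured post 16 hr compound incubation at 37 °C.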

[7] = Cellular Toxicity (caspase-3) SK-N-SH (AID 661); conditions: SK-N-SH caspase-3 activation, qHTS; caspase-3 activation: at 91.7 µM (top of the series), DMSO as zero, staurosporine as full
Summary of the method: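 Caspase 3/7 activation was read by luminogenic substrate cleavage after 16 hour treatment of SK-N-SH cells. Signal was scaled between DMSO and 10 uM staurosporine, and concentration-response data were fitted with the Hill equation for AC50.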

[8] = Cellular Toxicity (caspase-3) H-4-II-E (AID 663); conditions: H-4-II-E rat hepatoma; Potency: caspase-3 activation; caspase-3 activation: at 92.2 µM (top of the series), scaled: DMSO 0%, 100 µM tamoxifen 100%
Summary of the method: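 Caspase 3/7 activation measured in H-4-II-E cells in complete culture medium after 16 hr treatment at 37 °C, using luciferase-coupled substrate readout; AC50 values come from Hill-equation fits of normalized concentration-response data.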

[9] = Cellular Toxicity (caspase-3) Hek293 (AID 664); conditions: HEK293 caspase-3 activation, DMSO = 0%, 100 µM tamoxifen = 100%; at 92.2 µM (top of the series);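 also: cells exposed to compound for 16 h at 37 °C before readout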
Summary of the method: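 Concentration-response qHTS: caspase 3/7 activation measured by luminescent aminoluciferin substrate cleavage after 16 h compound exposure of Hek 293 cells. AC50 from Hill equation, with DMSO as basal and 100 uM tamoxifen as 100%.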

[10] = Cellular Toxicity (caspase-3) NIH 3T3 (AID 666);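 also: caspase signal read after 16 h compound exposure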; also: potency is read from the fitted curve at half-maximal effect
Summary of the method: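 Caspase-Glo 3/7 luminescence reported caspase activation in 1000 NIH 3T3 cells/well after 16 h compound exposure at 37 C. DMSO set basal and 100 uM tamoxifen set 100% stimulation; concentration-response modeled with the Hill equation for AC50.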

[11] = MultiTox-Fluor Cytotoxicity Assay - LYMP1-001 - Dead Cells (AID 946); also: potency is read from the fitted curve at half-maximal effect
Summary of the method: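 In this qHTS, 15 uM tetraoctylammonium bromide defined 100% and DMSO defined basal activity. Lymphoblastoid cells (LYMP1-001, 2500 per well) received compound for 16 hr at 37 C before a fluorogenic dead-cell substrate readout at 485/520 nm.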

[12] = Cell Viability - LYMP1-003 - Assay at 24 hr (AID 963); also: potency is read from the fitted curve at half-maximal effect
Summary of the method: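 Concentration-response qHTS: ATP loss measured by CellTiter-Glo luminescence after 24 h compound exposure at 37 C. Cells were LYMP1-003 human lymphoblastoid, 2500 per well. AC50 derived via standard Hill equation modeling.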

[13] = Cell Viability - LYMP2-003 (AID 965);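 also: cells exposed to compounds for 24 h before reading; nearly all actives have a fitted effect of over 50% in size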; also: potency is read from the fitted curve at half-maximal effect
Summary of the method: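 Acute cytotoxicity is scored as a concentration-dependent drop in intracellular ATP, measured by luciferase luminescence in human lymphoblastoid cells treated for 24 hours at 37 C. AC50 values derive from Hill-equation modelling.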

[14] = Cell Viability - LYMP2-007 (AID 979);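 also: cells exposed to compound for 24 h before reading; nearly all actives have a fitted effect of over 60% in size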; also: potency is read from the fitted curve at half-maximal effect
Summary of the method: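 AC50 values come from Hill-equation fits of luminescent intracellular ATP (CellTiter-Glo, 30 min, room temperature) following 24 h compound exposure at 37 C. Cells: LYMP2-007 lymphoblastoid line, 2500 per well, in complete culture medium.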

[15] = Cell Viability - LYMP1-002 - Assay at 24 hr (AID 993); also: potency is read from the fitted curve at half-maximal effect
Summary of the method: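 qHTS cytotoxicity at 24 h: CellTiter-Glo ATP luminescence in lymphoblastoid line LYMP1-002 incubated with compound at 37 °C. Concentration-response modeled with the Hill equation for AC50; tetraoctylammonium bromide served as positive control.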

[16] = target: Voltage-gated inwardly rectifying potassium channel KCNH2 (Homo sapiens) (UniProt Q12809); test: qHTS Assay for Small Molecule Inhibitors of the Human hERG Channel Activity (AID 588834);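 also: lower thallium flux fluorescence means stronger hERG block; nearly all actives have a fitted effect of over 50% in size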; also: potency is read from the fitted curve at half-maximal effect
Summary of the method: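 Cells were infected with hERG-BacMam virus for 4 hrs at room temperature, grown overnight, then seeded at 2000/well. After dye loading and roughly 10 min compound treatment, thallium influx was triggered and fluorescence recorded.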

[17] = Cell Viability - Jurkat (AID 426;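 active = dose-dependent loss of cell ATP signal giving a full or clear fitted curve, ranked by lower potency value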;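 also: potency is read from the fitted curve at half-maximal effect; cells exposed to compound for 40 hours at 37 °C before ATP read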); conditions: qHTS
Summary of the method: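 Cytotoxicity taken as drop in cellular ATP (CellTiter-Glo luminescence, 20 min room temperature) after 40 hr, 37C treatment of 5000 Jurkat Clone E6-1 cells per well; concentration-response fitted with Hill equation for AC50.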

[18] = target: Mitogen-activated protein kinase 10 (Mus musculus) (UniProt Q61831); test: JNK3 AlphaScreen Assay (AID 530; active = well fitted curve in either direction with a large enough effect, not every such curve was filed as active;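 also: kinase came from lysate of stimulated human HepG2 cells; signal reports phosphorylation of biotinylated GST-cJun 1-79 at Ser73 with 10 µM ATP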)
Summary of the method: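 Phosphorylation of biotinylated GST-cJun(1-79) at Ser73 is measured by AlphaScreen proximity luminescence. Enzyme is JNK3 in HepG2 lysates activated with interleukin-1beta and tumor necrosis factor alpha; ATP is 10 uM final.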

[19] = Cell Viability - HepG2 (AID 433; calls by dose curve;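 also: potency is read from the fitted curve at half-maximal effect; potency for ATP loss meaning cytotoxicity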); conditions: qHTS
Summary of the method: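 Cytotoxicity is scored as loss of intracellular ATP in HepG2 cells exposed to compounds for 40 h. Concentration-response curves, normalized to DMSO and 100 uM tamoxifen, give AC50 values.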

[20] = Cell Viability - H-4-II-E (AID 543); also: nearly all actives have a fitted effect of over 35% in size; also: potency is read from the fitted curve at half-maximal effect
Summary of the method: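 CellTiter-Glo luminescence (intracellular ATP) measured after 40 h compound exposure at 37 °C in H-4-II-E rat hepatoma cells seeded at 1500/well. Values are AC50s fitted with the standard Hill equation.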

Voltage-gated inwardly rectifying potassium channel KCNH2 (Homo sapiens), sequence (Q12809 whole entry, looked up): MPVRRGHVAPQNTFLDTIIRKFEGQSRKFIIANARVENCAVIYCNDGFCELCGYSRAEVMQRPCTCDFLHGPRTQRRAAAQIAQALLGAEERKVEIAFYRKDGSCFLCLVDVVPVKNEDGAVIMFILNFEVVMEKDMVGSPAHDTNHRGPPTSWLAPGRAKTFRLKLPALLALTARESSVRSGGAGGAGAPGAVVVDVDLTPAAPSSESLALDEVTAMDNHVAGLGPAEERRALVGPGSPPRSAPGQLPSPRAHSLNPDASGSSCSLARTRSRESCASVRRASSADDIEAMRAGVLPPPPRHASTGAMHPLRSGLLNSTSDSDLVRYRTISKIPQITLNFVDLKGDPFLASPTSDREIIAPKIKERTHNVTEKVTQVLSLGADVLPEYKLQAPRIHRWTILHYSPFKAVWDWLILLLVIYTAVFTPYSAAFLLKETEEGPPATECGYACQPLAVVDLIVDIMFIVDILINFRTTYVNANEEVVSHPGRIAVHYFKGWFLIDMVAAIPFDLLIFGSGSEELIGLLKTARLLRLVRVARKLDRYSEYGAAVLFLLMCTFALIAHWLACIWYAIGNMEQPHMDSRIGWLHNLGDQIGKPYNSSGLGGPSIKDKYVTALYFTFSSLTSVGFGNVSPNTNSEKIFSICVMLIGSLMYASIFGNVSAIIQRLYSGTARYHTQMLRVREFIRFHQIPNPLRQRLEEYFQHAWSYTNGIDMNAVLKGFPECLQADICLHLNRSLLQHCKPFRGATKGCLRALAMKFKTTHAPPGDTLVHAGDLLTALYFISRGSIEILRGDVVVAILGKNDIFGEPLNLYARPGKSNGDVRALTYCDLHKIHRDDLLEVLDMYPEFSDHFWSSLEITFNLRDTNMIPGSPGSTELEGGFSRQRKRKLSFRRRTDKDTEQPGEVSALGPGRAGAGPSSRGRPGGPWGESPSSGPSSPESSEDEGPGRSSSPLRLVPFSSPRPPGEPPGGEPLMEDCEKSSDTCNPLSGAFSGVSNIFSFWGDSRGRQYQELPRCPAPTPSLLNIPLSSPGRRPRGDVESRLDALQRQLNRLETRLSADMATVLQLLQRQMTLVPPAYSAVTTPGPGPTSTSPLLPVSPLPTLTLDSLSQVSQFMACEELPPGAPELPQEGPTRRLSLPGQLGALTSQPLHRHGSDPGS

For `O=C1OC2(c3cc(Br)c(O)c(Br)c3Oc3c2cc(Br)c(O)c3Br)c2c(Cl)c(Cl)c(Cl)c(Cl)c21`, the Potency [1] was greater than 92 µM, the Potency [2] was 25.1 µM (active) and the Potency [3] was “inactive”. For the same compound, the Potency [4] was “inactive”, the Potency [5] was “inactive” and the outcome [6] was “inactive”. For the same compound, the caspase-3 activation [7] was 0.172%, the caspase-3 activation [8] was -0.639% and the caspase-3 activation [9] was -0.811%. For the same compound, the Potency [10] was “inactive”, the Potency [11] was “inactive” and the Potency [12] was “inactive”. For the same compound, the Potency [13] was “inactive”, the Potency [14] was “inactive” and the Potency [15] was “inactive”. For the same compound, the Potency [16] was 3.98 µM (active).

With `O=C1OC(O)C(C(Cl)Cl)=C1Cl` (stereo not drawn) the Potency [17] was 21.3 µM (active), the Potency [18] was “inactive” and the Potency [5] was “inactive”. For the same compound, the outcome [6] was “inactive”, the caspase-3 activation [8] was 24.6% and the caspase-3 activation [9] was 0.823%. The Potency [10] was “inactive”, the Potency [13] was 15.8 µM (active) and the Potency [14] was 25.1 µM (active). The Potency [16] was “inactive”.

In the case of `COc1cc2c(c(OC)c1OC)-c1ccc(OC)c(=O)cc1[C@H](NC(C)=O)CC2`, the Potency [18] is reported as “inactive”.

With `ClC1=C(Cl)C(Cl)(Cl)C(Cl)=C1Cl` the Potency [17] was 1.88 µM (active), the Potency [1] was greater than 92 µM and the Potency [19] was 22.6 µM (active). For the same compound, the Potency [18] was “inactive”, the activity change, negative = cytotoxicity [2] was -125% (active) and the Potency [20] was “inactive”. The Potency [3] was 0.316 µM (active), the Potency [4] was “inactive” and the Potency [5] was 3.98 µM (active). For the same compound, the outcome [6] was “inactive”, the caspase-3 activation [8] was 4.97% and the caspase-3 activation [9] was 131% (active). For the same compound, the Potency [10] was “inactive”, the Potency [11] was “inactive” and the Potency [12] was “inactive”. The Potency [13] was “inactive” and the Potency [15] was “inactive”.

For `C/C=C1\C(=O)C[C@H]2[C@@H]3CCC4=CC(=O)CC[C@]4(C)[C@H]3CC[C@]12C`, the Potency [19] was greater than 92 µM, the Potency [18] was “inactive” and the activity change, negative = cytotoxicity [2] was -149% (active). The Potency [20] was 39.8 µM (active), the Potency [3] was “inactive” and the Potency [4] was “inactive”. For the same compound, the Potency [5] was “inactive”, the caspase-3 activation [7] was 1.31% and the caspase-3 activation [8] was 22.9%. The Potency [10] was “inactive”, the Potency [11] was 50.1 µM (active) and the Potency [12] was “inactive”. The Potency [13] was “inactive”, the Potency [14] was “inactive” and the Potency [15] was “inactive”. For the same compound, the Potency [16] was 35.5 µM (active).

In the case of `CCCCCCCC[N+](CCCCCCCC)(CCCCCCCC)CCCCCCCC`, the Potency [17] is reported as 7.74 µM (active), the Potency [1] is reported as 7.17 µM (active) and the Potency [19] is reported as 4.92 µM (active). For the same compound, the Potency [18] was “inactive”, the Potency [2] was 3.16 µM (active) and the Potency [20] was 12.6 µM (active). For the same compound, the Potency [3] was 12.6 µM (active), the Potency [5] was 12.6 µM (active) and the Potency [10] was 31.6 µM (active). For the same compound, the Potency [11] was 6.31 µM (active), the Potency [12] was 7.94 µM (active) and the Potency [13] was 10 µM (active). For the same compound, the Potency [14] was 2.51 µM (active), the Potency [15] was 3.16 µM (active) and the Potency [16] was 0.355 µM (active).

With `O=Cc1ccc(Cl)c(Cl)c1` the Potency [1] was greater than 92 µM, the Potency [19] was greater than 92 µM and the Potency [18] was “inactive”. The Potency [2] was “inactive”, the Potency [20] was “inactive” and the Potency [3] was “inactive”. The Potency [4] was “inactive”, the Potency [5] was “inactive” and the outcome [6] was “inactive”. For the same compound, the caspase-3 activation [7] was 1.15%, the caspase-3 activation [8] was 0.309% and the caspase-3 activation [9] was 1.45%. For the same compound, the Potency [10] was “inactive”, the Potency [11] was “inactive” and the Potency [12] was “inactive”. For the same compound, the Potency [13] was “inactive”, the Potency [14] was “inactive” and the Potency [15] was “inactive”. For the same compound, the Potency [16] was “inactive”.

For `CC/C(=C(\c1ccccc1)c1ccc(OCCN(C)C)cc1)c1ccc(O)cc1`, the Potency [17] was 40.8 µM (active), the Potency [19] was 29.4 µM (active) and the Potency [18] was “inactive”. For the same compound, the activity change, negative = cytotoxicity [2] was -141% (active), the Potency [20] was 39.8 µM (active) and the Potency [3] was 31.6 µM (active). For the same compound, the Potency [4] was “inactive”, the caspase-3 activation [8] was 124% (active) and the Potency [10] was “inactive”.
